From PubChem BioAssay (Tox21)
Several values for one entry are separate records, joined by “and”; a condition that tells them apart may be missing. Equal values may be shown once. Some structures have more than one record in an assay (separate samples or runs), and their calls can disagree. Activity calls are given as the source filed them. Unless noted, calls follow the shape of the dose curve; as a rule, active = well fitted curve in the direction sought with a large enough effect in the repeat runs; inconclusive = weak or mixed curves; inactive = no such curve, though single readings can be large; an effect the other way counts as inactive or inconclusive.

Experiments:
[1] = qHTS assay to identify small molecule antagonists of the glucocorticoid receptor (GR) signaling pathway - cell viability counter screen (AID 720693); also: nearly all actives have a fitted effect of over 55% in size; also: potency is read from the fitted curve at half-maximal effect
[2] = qHTS assay for identifying genotoxic compounds that show differential cytotoxicity against isogenic chicken DT40 cell lines with known DNA damage response pathways - wild type cell line (AID 743012); also: nearly all actives have a fitted effect of over 60% in size; also: potency is read from the fitted curve at half-maximal effect
How it was run: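 CellTiter-Glo luminescence readout of viability in wild type DT40 cells after 40 h compound exposure at 37 C/5% CO2; 300 cells/well; reagent incubated 30 min at room temperature before reading.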

[3] = qHTS assay for identifying genotoxic compounds that show differential cytotoxicity against isogenic chicken DT40 cell lines with known DNA damage response pathways - Rev3 mutant cell line (AID 743014); also: nearly all actives have a fitted effect of over 55% in size; also: potency is read from the fitted curve at half-maximal effect
[4] = qHTS assay for identifying genotoxic compounds that show differential cytotoxicity against isogenic chicken DT40 cell lines with known DNA damage response pathways - Rad54/Ku70 mutant cell line (AID 743015); also: nearly all actives have a fitted effect of over 60% in size; also: potency is read from the fitted curve at half-maximal effect
[5] = qHTS assay to identify small molecule antagonists of the androgen receptor (AR) signaling pathway - cell viability counter screen (AID 743033; also: nearly all actives have a fitted effect of over 45% in size; also: potency is read from the fitted curve at half-maximal effect)
[6] = biological target: Androgen receptor (Homo sapiens) (UniProt P10275); assay: qHTS assay to identify small molecule agonists of the androgen receptor (AR) signaling pathway (AID 743036; active = well fitted activation curve with a large enough effect in the signal ratio in the repeat runs, with a control signal flat, not every such curve was filed as active; inconclusive = weak or mixed curves, or effect the other way; inactive = no such curve, though single readings can be large or run the other way; the % refers to the signal ratio)
How it was run: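 Activation was read as beta-lactamase FRET signal from LiveBLAzer B/G substrate, added for 2 h at room temperature. Before that, GeneBLAzer AR-UAS-bla GripTite (HEK293) cells had 16 h compound exposure at 37C.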

[7] = biological target: Androgen receptor (Homo sapiens) (UniProt P10275); assay: qHTS assay to identify small molecule agonists of the androgen receptor (AR) signaling pathway using the MDA cell line (AID 743040; also: nearly all actives have a fitted effect of over 20% in size)
How it was run: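 Luciferase read-out, ONE-Glo, 30 min RT. Cells: MDA-kb2 AR-luc, MMTV promoter with AR and GR response elements. Compound exposure 16 h, 37C, 0% CO2, after 5 h pre-incubation. qHTS agonist mode.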

[8] = qHTS assay to identify small molecule antagonists of the androgen receptor (AR) signaling pathway using the MDA cell line - cell viability counter screen (AID 743041; also: nearly all actives have a fitted effect of over 45% in size; also: potency is read from the fitted curve at half-maximal effect)
How it was run: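 Cytotoxicity counter screen: MDA-kb2 AR-luc cells, compound + R1881, 16 h, 37C, 0% CO2; CellTiter-Fluor added at 15.5 h, fluorescence read after 30 min.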

[9] = qHTS assay to identify small molecule antagonists of the thyroid receptor (TR) signaling pathway - cell viability counter screen (AID 743064); also: nearly all actives have a fitted effect of over 50% in size; also: potency is read from the fitted curve at half-maximal effect
How it was run: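 In-well cytotoxicity read by CellTiter-Fluor (30 min, 37 C) following 23.5 h exposure of GH3 cells bearing a TRE-luciferase sensor. Compounds were added alongside 1 nM (final) T3 to drive TR transactivation.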

[10] = test system: thyroid hormone receptor (rat, GH3 cells); assay: qHTS assay to identify small molecule agonists of the thyroid receptor (TR) signaling pathway (AID 743066; calls by dose curve)
[11] = biological target: Estrogen receptor (Homo sapiens) (UniProt P03372); assay: qHTS assay to identify small molecule antagonists of the estrogen receptor alpha (ER-alpha) signaling pathway (AID 743069; active = well fitted curve in the direction sought with a large enough effect in the signal ratio in the repeat runs, not every such curve was filed as active; inconclusive = weak or mixed curves, or effect the other way; inactive = no such curve, though single readings can be large or run the other way; the % refers to the signal ratio; also: potency is read from the fitted curve at half-maximal effect)
How it was run: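 Beta-lactamase FRET fluorescence is read after 2 hr at room temperature with LiveBLAzer B/G substrate. Before that, ER-alpha-bla HEK293 cells sit 4 hr after plating, then receive compound plus 17beta-estradiol and incubate 18 hr at 37C.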

[12] = qHTS assay to identify small molecule antagonists of the estrogen receptor alpha (ER-alpha) signaling pathway - cell viability counter screen (AID 743074; calls by dose curve;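 also: HEK293 cells carrying ER-alpha-UAS-bla reporter stimulated with 17beta-estradiol; nearly all actives have a fitted effect of over 45% in size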; also: potency is read from the fitted curve at half-maximal effect)
[13] = biological target: Estrogen receptor (Homo sapiens) (UniProt P03372); assay: qHTS assay to identify small molecule agonists of the estrogen receptor alpha (ER-alpha) signaling pathway (AID 743075; calls by dose curve;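 also: HEK293 GripTite cells with ER-alpha and UAS-driven beta-lactamase reporter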; also: potency is read from the fitted curve at half-maximal effect)
[14] = biological target: Estrogen receptor (Homo sapiens) (UniProt P03372); assay: qHTS assay to identify small molecule agonists of the estrogen receptor alpha (ER-alpha) signaling pathway using the BG1 cell line (AID 743079); conditions: BG1Luc4E2 cells, ERE-luciferase agonist, 22 h; activation: at 70.3 µM (top of the series); also: nearly all actives have a fitted effect of over 20% in size; also: potency is read from the fitted curve at half-maximal effect
[15] = qHTS assay to identify small molecule antagonists of the estrogen receptor alpha (ER-alpha) signaling pathway using the BG1 cell line (AID 743080; calls by dose curve;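 also: BG1 cells stimulated with 17beta-estradiol alongside compound; nearly all actives have a fitted effect of over 25% in size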; also: potency is read from the fitted curve at half-maximal effect); conditions: BG1Luc4E2 ERE-luciferase antagonist mode, luminescence; activity change, negative = inhibition: at 70.3 µM (top of the series)
How it was run: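 Quantitative HTS on the Tox21 10K library: BG1 cells with endogenous ER-alpha and ERE-luciferase reporter, 17beta-estradiol stimulation, 21.5 h compound exposure, luminescence endpoint with parallel fluorescence cytotoxicity counter-read.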

[16] = qHTS assay to identify small molecule antagonists of the estrogen receptor alpha (ER-alpha) signaling pathway using the BG1 cell line - cell viability counter screen (AID 743081);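 also: compound given together with 17beta-estradiol as the ER stimulus; nearly all actives have a fitted effect of over 45% in size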; also: potency is read from the fitted curve at half-maximal effect
[17] = biological target: Aromatase (Homo sapiens) (UniProt P11511); assay: qHTS assay to identify aromatase inhibitors (AID 743083); also: nearly all actives have a fitted effect of over 55% in size; also: potency is read from the fitted curve at half-maximal effect
[18] = qHTS assay to identify small molecule antagonists of the thyroid receptor (TR) signaling pathway (AID 743065); also: nearly all actives have a fitted effect of over 55% in size; also: potency is read from the fitted curve at half-maximal effect
How it was run: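 GH3.TRE-Luc rat pituitary cells (two TREs driving luciferase) were dosed with compound, then stimulated with 1 nM T3 (final) for 23.5 h at 37 C. ONE-Glo luminescence was the read-out, with CellTiter-Fluor fluorescence as the cytotoxicity counter-screen.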

[19] = biological target: Androgen receptor (Homo sapiens) (UniProt P10275); assay: qHTS assay to identify small molecule antagonists of the androgen receptor (AR) signaling pathway using the MDA cell line (AID 743042; also: nearly all actives have a fitted effect of over 55% in size; also: potency is read from the fitted curve at half-maximal effect)
How it was run: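 MDA-kb2 breast carcinoma cells carrying MMTV-luciferase (AR/GR responsive) were co-treated with compounds and the agonist R1881 for 16 h at 37C. Inhibition read as ONE-Glo luminescence; CellTiter-Fluor fluorescence measured in parallel for cytotoxicity.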

[20] = biological target: Androgen receptor (Homo sapiens) (UniProt P10275); assay: qHTS assay to identify small molecule antagonists of the androgen receptor (AR) signaling pathway (AID 743035; active = well fitted inhibition curve with a large enough effect in the signal ratio in the repeat runs, not every such curve was filed as active; inconclusive = weak or mixed curves, or effect the other way; inactive = no such curve, though single readings can be large or run the other way; the % refers to the signal ratio; also: potency is read from the fitted curve at half-maximal effect)
How it was run: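 AR-bla HEK293 reporter cells; 4 h settle at 37C/5% CO2; compound + R1881 agonist, 16 h at 37C; LiveBLAzer B/G FRET substrate 2 h RT; fluorescence intensity read. qHTS format.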

Measured: Potency

Sequence of Aromatase (Homo sapiens) (P11511 whole entry, looked up): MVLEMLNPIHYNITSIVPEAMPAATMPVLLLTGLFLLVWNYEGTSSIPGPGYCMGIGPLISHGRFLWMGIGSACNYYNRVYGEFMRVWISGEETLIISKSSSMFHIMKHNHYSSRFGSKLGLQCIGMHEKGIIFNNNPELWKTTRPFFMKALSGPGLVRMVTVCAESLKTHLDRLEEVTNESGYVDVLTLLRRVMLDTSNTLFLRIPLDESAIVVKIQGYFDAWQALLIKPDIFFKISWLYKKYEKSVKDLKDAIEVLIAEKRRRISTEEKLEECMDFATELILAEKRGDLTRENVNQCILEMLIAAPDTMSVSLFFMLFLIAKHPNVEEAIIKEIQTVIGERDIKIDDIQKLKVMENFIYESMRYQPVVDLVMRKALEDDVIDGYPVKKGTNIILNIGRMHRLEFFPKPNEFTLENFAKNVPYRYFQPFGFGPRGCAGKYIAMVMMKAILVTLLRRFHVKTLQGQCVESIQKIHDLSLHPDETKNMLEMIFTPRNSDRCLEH
Sequence of Estrogen receptor (Homo sapiens) (P03372 whole entry, looked up): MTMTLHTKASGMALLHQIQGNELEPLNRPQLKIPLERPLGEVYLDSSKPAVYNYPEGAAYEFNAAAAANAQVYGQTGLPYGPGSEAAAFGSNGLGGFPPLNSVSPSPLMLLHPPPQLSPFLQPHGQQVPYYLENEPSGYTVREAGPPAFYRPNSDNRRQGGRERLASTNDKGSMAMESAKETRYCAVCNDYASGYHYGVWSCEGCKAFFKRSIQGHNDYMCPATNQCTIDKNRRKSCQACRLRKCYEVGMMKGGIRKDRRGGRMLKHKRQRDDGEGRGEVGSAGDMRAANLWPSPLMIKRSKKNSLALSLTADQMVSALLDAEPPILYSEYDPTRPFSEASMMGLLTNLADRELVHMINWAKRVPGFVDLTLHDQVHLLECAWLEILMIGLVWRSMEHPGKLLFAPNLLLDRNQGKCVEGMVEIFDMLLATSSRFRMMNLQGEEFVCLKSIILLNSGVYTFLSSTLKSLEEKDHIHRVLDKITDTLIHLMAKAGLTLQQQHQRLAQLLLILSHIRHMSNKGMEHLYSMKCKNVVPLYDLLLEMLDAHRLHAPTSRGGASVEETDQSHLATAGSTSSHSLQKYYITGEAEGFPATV
Sequence of Androgen receptor (Homo sapiens) (P10275 whole entry, looked up): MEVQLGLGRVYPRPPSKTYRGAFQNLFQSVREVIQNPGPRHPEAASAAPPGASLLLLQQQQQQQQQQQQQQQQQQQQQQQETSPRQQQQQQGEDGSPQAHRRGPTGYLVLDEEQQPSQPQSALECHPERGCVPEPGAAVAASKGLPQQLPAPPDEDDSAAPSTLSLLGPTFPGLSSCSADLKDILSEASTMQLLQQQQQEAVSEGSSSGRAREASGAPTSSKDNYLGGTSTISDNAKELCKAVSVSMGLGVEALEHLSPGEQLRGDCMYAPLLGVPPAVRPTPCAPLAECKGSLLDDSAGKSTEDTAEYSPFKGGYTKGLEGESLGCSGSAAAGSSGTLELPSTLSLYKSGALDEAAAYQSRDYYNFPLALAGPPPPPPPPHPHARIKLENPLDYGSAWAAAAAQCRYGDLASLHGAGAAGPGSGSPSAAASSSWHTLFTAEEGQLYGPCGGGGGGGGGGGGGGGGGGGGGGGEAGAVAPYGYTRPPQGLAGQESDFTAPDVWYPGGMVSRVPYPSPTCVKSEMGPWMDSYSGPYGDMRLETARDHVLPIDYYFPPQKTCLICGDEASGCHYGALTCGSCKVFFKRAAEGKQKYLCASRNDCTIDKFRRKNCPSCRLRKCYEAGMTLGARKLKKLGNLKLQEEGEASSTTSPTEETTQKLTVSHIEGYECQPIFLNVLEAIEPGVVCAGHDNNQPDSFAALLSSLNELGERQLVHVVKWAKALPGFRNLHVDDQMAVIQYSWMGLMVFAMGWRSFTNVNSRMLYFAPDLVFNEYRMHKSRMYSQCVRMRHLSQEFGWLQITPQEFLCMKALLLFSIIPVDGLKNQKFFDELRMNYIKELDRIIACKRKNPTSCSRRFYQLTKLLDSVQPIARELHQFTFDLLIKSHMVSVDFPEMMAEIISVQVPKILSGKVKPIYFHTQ

CCCSS/C(CCO)=C(\C)N(C=O)Cc1cnc(C)nc1N
active: [2] 5.31 µM | [3] 8.41 µM | [4] 13.3 µM | [9] 26.6 µM | [17] 26.6 µM
not listed: [18] | [19] | [20]
inactive: all other assays above

CCCCCCCOC(=O)c1ccc(O)cc1
inactive: [2] | [5] | [8] | [10] | [12] | [16]
active: [1] 49 µM | [3] 43.3 µM | [4] 54.5 µM and 48.6 µM | [9] 61.1 µM | [18] 61.1 µM | [11] 54.9 µM [inhibitor] | [13] 55 µM [inconclusive] and 54.9 µM [inconclusive] | [14] 15.4 µM and 19.3 µM | [17] 43.3 µM

CCN=C1C=CC(=C(c2ccc(N(CC)CC)cc2)c2ccc(N(CC)CC)cc2)c2ccccc21
inactive: [7] | [10]
active: [1] 24.4 µM | [2] 0.0192 µM | [3] 0.0305 µM | [4] 0.0192 µM | [5] 0.0434 µM | [8] 0.121 µM | [19] 43 nM | [9] 0.542 µM | [18] 0.121 µM | [11] 38.7 µM [cytotoxic] | [12] 19.4 µM | [15] 0.136 µM | [16] 30.5 µM | [17] 0.216 µM

CC(C)=C1CC[C@@H](C)CC1=O
not listed: [6] | [7] | [14] | [15] | [19] | [20]
inactive: all other assays above

CCCN(CCc1cccs1)[C@H]1CCc2c(O)cccc2C1
active: [2] 18.8 µM | [3] 26.6 µM | [4] 23.7 µM | [17] 26.6 µM
not listed: [6] | [9] | [18] | [20]
inactive: all other assays above

O=C(Nc1ccc(Cl)cc1)Nc1ccc(Cl)c(C(F)(F)F)c1
inactive: [13] | [16]
active: [1] 21.3 µM | [2] 4.22 µM | [3] 5.31 µM | [4] 5.31 µM | [5] 6.01 µM | [8] 23.7 µM | [9] 6.68 µM | [18] 5.31 µM | [12] 9.52 µM | [15] 21.1 µM | [17] 10.6 µM

CCN=c1cc2oc3cc(NCC)c(C)cc3c(-c3ccccc3C(=O)OCC)c-2cc1C
active: [1] 21.8 µM and 21.9 µM | [2] 484 nM and 172 nM | [3] 384 nM and 137 nM | [4] 305 nM and 109 nM | [5] 689 nM and 1.23 µM | [20] 154 nM | [8] 683 nM and 386 nM | [19] 108 nM and 96.9 nM | [9] 1.08 µM and 1.22 µM | [18] 609 nM and 1.09 µM | [11] 48.8 nM [inconclusive] and 155 nM [inconclusive] | [12] 24.5 µM and 21.9 µM | [15] 172 nM and 217 nM | [16] 3.84 µM and 5.45 µM | [17] 193 nM and 137 nM
inactive: [7] | [10] | [13]

C[C@@H]1CC[C@H]2C(C)(C)[C@H]3C[C@@]12CC[C@@]3(C)O
not listed: [9] | [15] | [18]
inactive: all other assays above

O=C(O)CCCCCCC(=O)O
not listed: [6] | [7] | [11] | [13] | [14] | [15] | [19] | [20]
inactive: all other assays above

CCCCCCCCCCCCN(CCO)CCO
active: [1] 34.5 µM | [2] 0.86 µM | [3] 0.172 µM | [4] 0.609 µM | [5] 43.5 µM | [8] 19.3 µM | [19] 15300 nM | [9] 17.2 µM | [18] 15.3 µM | [12] 48.8 µM | [15] 68.3 µM | [17] 30.5 µM
inactive: [7] | [10] | [13]

O=C1NCN(c2ccccc2)C12CCN(CCCC(c1ccc(F)cc1)c1ccc(F)cc1)CC2
inactive: [5]
active: [1] 21.3 µM | [2] 6.68 µM | [3] 10.6 µM | [4] 9.44 µM | [8] 29.8 µM | [9] 3.35 µM | [18] 5.96 µM | [16] 26.6 µM

CC1=C(/C=C/C(C)=C/C=C/C(C)=C/C(=O)Nc2ccc(O)cc2)C(C)(C)CCC1
inactive: [7] | [10] | [13]
inactive and 44.8 µM (active): [5]
active: [1] 44.8 µM | [2] 9.44 µM and 22.2 µM | [3] 13.3 µM and 9.94 µM | [4] 9.44 µM and 9.94 µM | [20] 23.9 µM and 14.2 µM | [8] 23.7 µM and 44.4 µM | [19] 29.8 µM and 28 µM | [9] 6.68 µM and 8.85 µM | [11] 6.01 µM [inhibitor] | [16] 16.8 µM and 62.7 µM | [17] 13.3 µM and 28 µM
